We go through 15 compounds from PubChem BioAssay.

For part of these data: Entries with a potency or affinity are not part of this list. Active and inactive are the calls of the source.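 How the source made its calls, unless noted: active means fitted half-maximal concentration within the tested dose range, moderate curve steepness, a statistically real signal drop, and little compound fluorescence or tag-binding interference; inactive means the rest.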

For assay [1], the target named is Cell division control protein 42 homolog (Homo sapiens) (UniProt P60953). The experiment in a line: activated mutant Cdc42 GTP-binding inhibitors, dose response, biochemical, multiplex bead flow cytometry, Bodipy-FL-GTP (AID 1333). In general terms: A flow cytometer gives signals particle by particle.
Cell division control protein 42 homolog (Homo sapiens), sequence (P60953 whole entry, looked up): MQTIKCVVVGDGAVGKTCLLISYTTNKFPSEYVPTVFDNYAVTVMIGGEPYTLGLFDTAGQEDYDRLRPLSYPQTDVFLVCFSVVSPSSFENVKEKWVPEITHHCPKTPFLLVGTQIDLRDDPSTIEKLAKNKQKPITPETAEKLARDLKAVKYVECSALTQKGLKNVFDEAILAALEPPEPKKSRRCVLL
Assay [2] has the same target. The experiment in a line: wildtype Cdc42 GTP-binding inhibitors, dose response, biochemical, multiplex bead flow cytometry, Bodipy-FL-GTP (AID 1334;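 active means fitted half-maximal concentration within the tested range, moderate curve steepness, significant signal drop, and little compound fluorescence or bead-linkage interference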). Conditions: bead-based flow cytometry, Bodipy-FL-GTP binding to GST-Cdc42; at 100 µM (top of the series) unless noted.
The target of assay [3] is GTPase HRas (Homo sapiens) (UniProt P01112). The experiment in a line: inhibitors of GTP binding to wildtype Ras, dose response, biochemical, multiplex bead flow cytometry (AID 1335;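 active means fitted half-maximal concentration within 10 nM to 100 µM, steepness 0.5 to 2, significant signal drop, low assay interference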). Conditions: bead-based flow cytometry, Bodipy-GTP binding to GST-Ras; at 100 µM (top of the series) unless noted.
GTPase HRas (Homo sapiens), sequence (P01112 whole entry, looked up): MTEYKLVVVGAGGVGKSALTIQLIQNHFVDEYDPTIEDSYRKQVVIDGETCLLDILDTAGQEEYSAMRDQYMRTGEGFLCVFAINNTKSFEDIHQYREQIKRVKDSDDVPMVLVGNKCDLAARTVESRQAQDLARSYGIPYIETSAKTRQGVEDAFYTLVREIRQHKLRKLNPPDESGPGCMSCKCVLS
Assay [4] relates to Ras-related protein Rab-7a (dog), GTP binding. In words: Rab7 GTP binding inhibitors, potency, dose response, biochemical, wildtype, multiplex bead flow cytometry (AID 1336; call rule not given here).
The target of assay [5] is Ras-related C3 botulinum toxin substrate 1 (Homo sapiens) (UniProt P63000). The experiment in a line: wildtype Rac1 GTP binding inhibitors, dose response, biochemical, multiplex bead flow cytometry (AID 1340;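 active means dose curve with midpoint inside tested range, moderate steepness, plateau gap beyond fit error, low compound glow and bead-link interference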). Conditions: GST-Rac1 beads, Bodipy-FL-GTP binding; at 100 µM (top of the series) unless noted.
Assay [6] has as its target GTPase HRas (Homo sapiens) (UniProt P01112). In words: activated Ras mutant GTP binding inhibitors, dose response, biochemical, multiplex bead flow cytometry (AID 1341;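 active means dose-response curve with midpoint inside the tested range, moderate steepness, significant amplitude and little compound fluorescence or bead-attachment interference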;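 further: GST-tagged constitutively activated Ras mutant immobilized on beads and multiplexed with other GTPases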).

In the case of `COc1ccccc1OCc1cccc(C(=O)O)c1`, the compound was classed as inactive in assay [1], in assay [4] and in assay [6]. This compound also yielded a fluorescence, percent of control (lower = inhibition) in assay [2] of 64.9%. For the same compound, the GTP binding, percent of control in assay [3] stood at 92.8%. Besides, the GTP binding signal, raw median fluorescence (lower = inhibition) (MCF (arbitrary fluorescence units)) in assay [5] is 42.
For `COc1ccccc1OCCn1cc(C(=O)O)c2cc(C)ccc21`, the call in assay [1], in assay [4] and in assay [6] was inactive. The fluorescence, percent of control (lower = inhibition) in assay [2] stood at 62.1%. The same compound displayed a GTP binding, percent of control in assay [3] of 212%. For the same compound, the GTP binding signal, raw median fluorescence (lower = inhibition) (MCF (arbitrary fluorescence units)) in assay [5] came out at 57.3.
Regarding `Cc1nc2ccc(NC(=O)COc3ccccc3)cc2s1`, the result in assay [1], in assay [4] and in assay [6] was inactive. Further, in assay [2], the fluorescence, percent of control (lower = inhibition) was 37.6%. Also, in assay [3], the GTP binding, percent of control came out at 89.8%. In assay [5], this compound displayed a GTP binding signal, raw median fluorescence (lower = inhibition) (MCF (arbitrary fluorescence units)) of 271.
For the compound `CC(C)OCCCn1c(=NC(=O)c2ccncc2)c(C#N)cc2c(=O)n3ccccc3nc21`, the outcome in assay [1], in assay [4] and in assay [6] was inactive. Moreover, in assay [2], the fluorescence, percent of control (lower = inhibition) came out at 88.2%. In addition, the GTP binding, percent of control in assay [3] worked out at 160%. In assay [5], this compound had a GTP binding signal, raw median fluorescence (lower = inhibition) (MCF (arbitrary fluorescence units)) of 161.
Regarding `O=c1/c(=C/c2ccc(CNS(=O)(=O)c3ccccc3)o2)sc2n1CCN=2`, the call in assay [1], in assay [4] and in assay [6] was inactive. The same compound had a fluorescence, percent of control (lower = inhibition) in assay [2] of 29%. For the same compound, the GTP binding, percent of control in assay [3] came out at 63.2%. The GTP binding signal, raw median fluorescence (lower = inhibition) (MCF (arbitrary fluorescence units)) in assay [5] was 119.
Consider `Cc1ccc(/C(N)=N/OC(=O)CCC2CCCCC2)cc1`, for which the outcome in assay [1], in assay [4] and in assay [6] was inactive. Besides, the fluorescence, percent of control (lower = inhibition) in assay [2] came to 80.5%. This compound also showed a GTP binding, percent of control in assay [3] of 154%. The same compound registered a GTP binding signal, raw median fluorescence (lower = inhibition) (MCF (arbitrary fluorescence units)) in assay [5] of 180.
As to `COc1ccccc1C(=O)Nc1nc(-c2ccc3c(c2)OCCO3)cs1`, the outcome in assay [1], in assay [4] and in assay [6] was inactive. The compound also returned a fluorescence, percent of control (lower = inhibition) in assay [2] of 28.6%. Moreover, in assay [3], the GTP binding, percent of control is 77%. In addition, the GTP binding signal, raw median fluorescence (lower = inhibition) (MCF (arbitrary fluorescence units)) in assay [5] worked out at 216.
Take `CCCCNc1nc(=S)[nH]c2cc(OC)c(OC)cc12`: the compound was classed as inactive in assay [1], in assay [4] and in assay [6]. In assay [2], this compound returned a fluorescence, percent of control (lower = inhibition) of 37.9%. For the same compound, the GTP binding, percent of control in assay [3] turned out to be 47.8%. In assay [5], this compound had a GTP binding signal, raw median fluorescence (lower = inhibition) (MCF (arbitrary fluorescence units)) of 110.
Consider `CCn1cc(C(=O)OCC(=O)c2cc(C)n(-c3cccc(C(F)(F)F)c3)c2C)c(=O)c2ccc(C)nc21`, for which the compound was called inactive in assay [1], in assay [4] and in assay [6]. The fluorescence, percent of control (lower = inhibition) in assay [2] stood at 37.1%. For the same compound, in assay [3], the GTP binding, percent of control was 57.8%. Further, the GTP binding signal, raw median fluorescence (lower = inhibition) (MCF (arbitrary fluorescence units)) in assay [5] is 137.
In the case of `COc1ccc(C2(CNC(=O)C(c3ccccc3)c3ccccc3)CCOCC2)cc1OC`, the compound was classed as inactive in assay [1], in assay [4] and in assay [6]. The compound further registered a fluorescence, percent of control (lower = inhibition) in assay [2] of 34%. This compound showed a GTP binding, percent of control in assay [3] of 80.6%. Also, in assay [5], the GTP binding signal, raw median fluorescence (lower = inhibition) (MCF (arbitrary fluorescence units)) is 276.
Turning to `O=C(O)C1C(C(=O)Nc2ccc(Cl)cc2)C2C=CC1C21CC1` (stereo not given), the outcome in assay [1], in assay [4] and in assay [6] was inactive. The compound also showed a fluorescence, percent of control (lower = inhibition) in assay [2] of 86.8%. Moreover, the GTP binding, percent of control in assay [3] is 149%. This compound also registered a GTP binding signal, raw median fluorescence (lower = inhibition) (MCF (arbitrary fluorescence units)) in assay [5] of 173.
Regarding `COc1cc(/C=N\NC(=O)c2ccc(Cn3nc([N+](=O)[O-])c(Cl)c3C)o2)ccc1O`, the compound was classed as inactive in assay [1], in assay [4] and in assay [6]. For the same compound, the fluorescence, percent of control (lower = inhibition) in assay [2] was 29.9%. In assay [3], this compound gave a GTP binding, percent of control of 82%. Moreover, in assay [5], the GTP binding signal, raw median fluorescence (lower = inhibition) (MCF (arbitrary fluorescence units)) worked out at 107.
Regarding `CCOC(=O)c1c2c3c(c(Cl)ccc3[nH]c1=O)C(=O)c1ccccc1-2`, the compound was called inactive in assay [1], in assay [4] and in assay [6]. For the same compound, the fluorescence, percent of control (lower = inhibition) in assay [2] was 19.1%. In assay [3], the GTP binding, percent of control is 46.2%. In assay [5], this compound showed a GTP binding signal, raw median fluorescence (lower = inhibition) (MCF (arbitrary fluorescence units)) of 103.
Consider `Oc1c(CN2CCOCC2)ccc2ccccc12`, for which the compound was classed as inactive in assay [1], in assay [4] and in assay [6]. In assay [2], this compound showed a fluorescence, percent of control (lower = inhibition) of 36.2%. Besides, the GTP binding, percent of control in assay [3] was found to be 84.5%. The compound further came in with a GTP binding signal, raw median fluorescence (lower = inhibition) (MCF (arbitrary fluorescence units)) in assay [5] of 250.
`O=C(NC1CCCCC1)C(c1ccco1)N(Cc1ccco1)C(=O)c1ccco1` (stereo not given): the outcome in assay [1], in assay [4] and in assay [6] was inactive. The same compound had a fluorescence, percent of control (lower = inhibition) in assay [2] of 90.7%. In assay [3], this compound came in with a GTP binding, percent of control of 174%. For the same compound, the GTP binding signal, raw median fluorescence (lower = inhibition) (MCF (arbitrary fluorescence units)) in assay [5] was 176.
